Hit rate of the full screen: of about 69,000 compounds, about 1,000 (1.4%) showed an effect of 50% or more. What follows is part of a selection rich in strong results, with near analogues and random picks from the rest.
Test system: Leishmania donovani
Experiment: Leishmania intramacrophage assay
Assay type: functional, organism-based
Parameters: scale not given: in the data most compounds retested in dose-response had high values

CC(C)CCN(C)Cc1ccccc1-c1nc(C(C)C)cc(=O)[nH]1
Percent Effect (30.3 µM, […]): 41.3%

CNc1cc2c(nn1)CCN(C(=O)c1coc(Br)c1)C2
Percent Effect (30 µM): -2.691%

COCCC1(CO)CCCN(Cc2cc(C(F)(F)F)ccc2F)C1 (stereo not given)
Percent Effect (30.3 µM, […]): 0.4261%

O=C(Nc1cccc(CN2CCC(CO)CC2)c1)c1cc(Cl)c[nH]1
Percent Effect (30.3 µM, […]): 28.48%

COCCNC(=O)Cn1cc2c(n1)c(C)nn2C
Percent Effect (30.3 µM, […]): -28.68%

O=C(NCCSC1CCCC1)c1cc(C2CC2)on1
Percent Effect (30.3 µM, […]): -5.763%

Cc1ccc2nc(C)cc(C(=O)NCc3csc(N(C)C)n3)c2c1
Percent Effect (30.3 µM, […]): 25.38%

COCCN(C)CC1CCCN1S(=O)(=O)Cc1ccccc1F (stereo not given)
Percent Effect (30.3 µM, […]): -13.31%

O=C(CCO)N1CCOC2(CCCN(C(=O)c3ccco3)C2)C1 (stereo not given)
Percent Effect (30 µM, 30.03 µM): -4.275%

CC(=O)N1CCCC2(C1)CN(c1nncs1)CCO2.O=C(O)C(F)(F)F (stereo not given)
Percent Effect (30.3 µM, […]): 42.05%

O=C(c1ccco1)N1CCCC2(C1)CN(c1nncs1)CCO2 (stereo not given)
Percent Effect (30.3 µM, […]): 54.73%

CO[C@@H]1CCN(S(=O)(=O)c2cccs2)[C@H]1Cc1cccnc1.O=C(O)C(F)(F)F
Percent Effect (30.3 µM, […]): 35.84%

Cc1cccc(C)c1OCC(=O)NS(=O)(=O)c1c(C)noc1C
Percent Effect (30 µM): 12.57%

CC(C)S(=O)(=O)N1CCC(c2[nH]ncc2S(C)(=O)=O)C1 (stereo not given)
Percent Effect (30.3 µM, […]): -8.157%

COc1ccc(-c2ccccc2CN)c(OC)c1
Percent Effect (30.3 µM, […]): 18.4%

COc1ccc(-c2ccccc2CCN)c(OC)c1OC
Percent Effect (30.3 µM, […]): 95.35%

COc1ccc(-c2cc(CN)ccc2F)c(OC)c1OC
Percent Effect (30.3 µM, […]): -7.273%

CC(C)N1CC[C@@H]2[C@H](COCC3CC3)CN(C)C(=O)[C@@H]2CC1.O=C(O)C(F)(F)F
Percent Effect (30.3 µM, […]): 9.802%

CS(=O)(=O)c1ccc(NC(=O)NCCC2=CCCCC2)cc1
Percent Effect (30.3 µM, […]): 16.41%

O=C(NC(CN1CCCC1)c1ccccc1)c1c(O)cc(F)cc1F (stereo not given)
Percent Effect (30.3 µM, […]): 5.752%

CNS(=O)(=O)c1cccc(C(C)NCc2ccc(F)c(F)c2)c1 (stereo not given)
Percent Effect (30.3 µM, […]): 11.11%

Cn1cc(C(NCc2ccc(F)cc2)c2cccc(F)c2)cn1 (stereo not given)
Percent Effect (30.3 µM, […]): 7.526%

Cc1ccc(CNC(=O)CN2CCN(CC(O)C3CC3)CC2)cc1.Cl.Cl (stereo not given)
Percent Effect (30 µM, 30.03 µM): 31.99%

Cc1ccc(CNC(CN2CCN(C)CC2)c2ccccc2)cc1 (stereo not given)
Percent Effect (30 µM, 30.03 µM): 94.58%

Cl.O=C(NCc1ccc(F)cc1)N1CCN(CC(O)C2CC2)CC1 (stereo not given)
Percent Effect (30.3 µM, […]): 10.63%

Cc1ccc(CNC(c2ccccc2)c2nccn2C)cc1.Cl (stereo not given)
Percent Effect (30 µM): -15.51%

COc1ccc(CNC(Cn2cncn2)c2ccccc2)cc1C (stereo not given)
Percent Effect (30.3 µM, […]): 17.02%

Cc1ccc(CNC(c2ccccc2)c2nccn2C)cc1C (stereo not given)
Percent Effect (30 µM, 30.03 µM): 38.71%

O=C(O)C(F)(F)F.O=C1COC2(CCN(S(=O)(=O)C3CC3)CC2)CN1c1cccnc1
Percent Effect (30.3 µM, […]): -7.696%

COc1ccc(C)nc1NC(=O)Cc1c(C)nn(C)c1C
Percent Effect (30.3 µM, […]): 1.753%

CC(C)NC(=O)c1ccc2nnc(C3CCN(S(C)(=O)=O)C3)n2c1 (stereo not given)
Percent Effect (30.3 µM, […]): 33.79%

CC(Cn1cncn1)NC(=O)N1CC2(CCCC2)c2ccccc21 (stereo not given)
Percent Effect (30.3 µM, […]): 3.028%

COc1ccc(C2CCCN2C(=O)NCCNc2ncccn2)cc1 (stereo not given)
Percent Effect (30 µM, 30.03 µM): 9.2%

COc1ccc(C2CCCN2C(=O)NCCNc2ccccn2)cc1 (stereo not given)
Percent Effect (30.3 µM, […]): 69.63%

COc1ccc(C2CCCN2C(=O)NCCCn2cccn2)cc1 (stereo not given)
Percent Effect (30.3 µM, […]): 9.048%

CC(=O)c1cccc(-n2nc(C(C)=O)c(C(C)=O)c2C)c1
Percent Effect (30.3 µM, […]): -0.2536%

COC[C@@]12CC[C@@H](N3CCOCC3)C[C@H]1CCN(c1ncccc1Cl)C2
Percent Effect (30 µM, 30.03 µM): 52.08%

COC[C@@]12CC[C@@H](N3CCOCC3)C[C@H]1CCN(c1ncccc1C)C2
Percent Effect (30.3 µM, […]): 25.83%

COC[C@@]12CC[C@@H](N3CCOCC3)C[C@H]1CCN(c1ncccc1F)C2
Percent Effect (30.3 µM, […]): 25.63%

CC(c1nccs1)N(C)C(=O)c1cc(CN(C)Cc2ccccc2)on1 (stereo not given)
Percent Effect (30.3 µM, […]): 13.49%

Cc1cnn(CC2CCCN2C(=O)c2cc(Cl)ccc2F)c1 (stereo not given)
Percent Effect (30 µM, 30.03 µM): -5.128%

Nc1ncc2c(n1)CN(C1CCCC1)C2=O
Percent Effect (30 µM, 30.03 µM): 22.17%

CC1CCC(N2Cc3nc(N)ncc3C2=O)CC1 (stereo not given)
Percent Effect (30.3 µM, […]): -33.84%

CN1CCC(N2Cc3nc(N)ncc3C2=O)CC1
Percent Effect (30.3 µM, […]): 54.63%

CCC1=NN2C(=N)/C(=C\c3cccn3-c3ccc(Cl)cc3)C(=O)N=C2S1
Percent Effect (30.3 µM, […]): -2.316%

CCN1C(=O)CC[C@@H]2[C@H]1CCN2S(=O)(=O)Cc1ccc(C)cc1
Percent Effect (30.3 µM, […]): 17.88%

Cl.Fc1cccc(F)c1Cn1c(C2CCNCC2)cc2cccnc21
Percent Effect (30.3 µM, […]): 57.89%

Cl.Fc1ccccc1Cn1c(C2CCNCC2)cc2cccnc21
Percent Effect (30.3 µM, […]): 43.21%

Cl.Fc1cccc(F)c1Cn1c(C2CCCNC2)cc2cccnc21 (stereo not given)
Percent Effect (30.3 µM, […]): -15.48%

Cc1nc(Nc2ncccn2)cc(C2CCN(CC(C)C)C2)n1 (stereo not given)
Percent Effect (30.3 µM, […]): 2.022%

CN1CSC[C@H]1C(=O)N1CCN(Cc2cccc(F)c2)CC1
Percent Effect (30.3 µM, […]): 4.358%

CN(CC1COc2ccccc2O1)C(=O)C1=NN(C)C(=O)CC1 (stereo not given)
Percent Effect (30.3 µM, […]): 18.48%

COc1ccccc1OCCCN(C)c1cc(C)nc(N)n1
Percent Effect (30.3 µM, […]): 16.27%

CCN1CC(CN(C)c2cc(C)nc(N)n2)Oc2ccccc21 (stereo not given)
Percent Effect (30.3 µM, […]): 84.12%

Cc1cc(N(C)CC2COc3ccccc3O2)nc(C)n1 (stereo not given)
Percent Effect (30.3 µM, […]): 59.02%

CN(Cc1nc(CC2CC2)no1)CC1COc2ccccc2O1 (stereo not given)
Percent Effect (30.3 µM, […]): -8.353%

Cc1csc(CN2CC(CO)Oc3ccccc32)n1 (stereo not given)
Percent Effect (30.3 µM, […]): -4.409%

Cc1cc(N(C)CCCn2cccn2)nc(N)n1
Percent Effect (30.3 µM, […]): 27.03%

Cc1cc(N(C)CC2COc3ccccc3O2)nc(N)n1 (stereo not given)
Percent Effect (30.3 µM, […]): 51.06%

CN(Cc1nnnn1C1CC1)CC1COc2ccccc2O1 (stereo not given)
Percent Effect (30.3 µM, […]): 4.21%

COc1ccccc1CNC(=O)N1CCCC(NS(C)(=O)=O)C1 (stereo not given)
Percent Effect (30 µM, 30.03 µM): -10.5%

Br.O=C(O)c1csc(NCCc2ccccc2)n1
Percent Effect (30.3 µM, […]): -6.16%

CC(C)n1cnnc1CNC(=O)c1cnn(-c2ccccc2)c1
Percent Effect (30.3 µM, […]): 5.112%

Cc1cc(NC(=O)CN2CCOC(CN(C)C)C2)n(C)n1 (stereo not given)
Percent Effect (30.3 µM, […]): 9.756%

Cc1nn(C)c(C)c1NC(=O)CN1CCOC(CN(C)C)C1 (stereo not given)
Percent Effect (30.3 µM, […]): 51.92%

Cc1nn(C)c(C)c1NC(=O)CN1CCOC(Cn2cccn2)C1 (stereo not given)
Percent Effect (30.3 µM, […]): 7.584%

CCC[C@@H]1CN(c2cncc(C(=O)N3CCOCC3)n2)C[C@H]1N(C)C
Percent Effect (30.3 µM, […]): 5.453%

FC(F)(F)CCc1ccnc(N2CCN(CCc3ccncc3)CC2)n1
Percent Effect (30.3 µM, […]): -20.06%

NC(=O)c1cccc(CCNCc2cnc(-c3cccs3)s2)c1
Percent Effect (30.3 µM, […]): 8.667%

Cc1nn(C)c2ncnc(N3CCC(O)(CN4CCCC4)CC3)c12
Percent Effect (30.3 µM, […]): 8.338%

CC(=O)c1cn(CCC(=O)N[C@H](C(=O)O)C(C)C)c2ccccc12
Percent Effect (30 µM, 30.03 µM): 8.027%

CC[C@@H](C)[C@H](NC(=O)CCn1cc(C(C)=O)c2ccccc21)C(=O)O
Percent Effect (30.3 µM, […]): 56.09%

CC(=O)c1cn(CCC(=O)N[C@@H](CC(C)C)C(=O)O)c2ccccc12
Percent Effect (30.3 µM, […]): 32.27%

CCC1=N[C@@]2(CC[C@@H]3CN(CC4CC4)C[C@@H]32)C(=O)N1C.O=C(O)C(F)(F)F
Percent Effect (30 µM, 30.03 µM): 21.68%

CN(C1CCCN(c2ccccn2)C1)S(C)(=O)=O (stereo not given)
Percent Effect (30.3 µM, […]): 25.41%

CN1CCCC(N(C)S(=O)(=O)c2cccc3ncccc23)C1 (stereo not given)
Percent Effect (30.3 µM, […]): 59.16%

Cc1ccc2cccc(S(=O)(=O)N(C)C3CCCN(C)C3)c2n1 (stereo not given)
Percent Effect (30.3 µM, […]): 25.11%

O=C(CNc1cc(-n2cnnn2)ccc1F)NCc1ccccc1
Percent Effect (30.3 µM, […]): 43.45%

CCOc1ccccc1CCN1Cc2ncccc2C1=O
Percent Effect (30.3 µM, […]): -1.003%

Cc1nn(C)c(Cl)c1C1CCCN1c1ncnc2sccc12 (stereo not given)
Percent Effect (30 µM, 30.03 µM): 51.25%

COc1c(C2CCCN2c2ncnc3sccc23)c(C)nn1C (stereo not given)
Percent Effect (30.3 µM, […]): 26.6%

Cc1nn(C)c(C)c1C1CCCN1c1ncnc2sccc12 (stereo not given)
Percent Effect (30.3 µM, […]): 33.23%

CC(=O)C(Cc1ccccc1)NC(=O)CSc1nccn1C1CC1 (stereo not given)
Percent Effect (30.3 µM, […]): 7.269%

Cc1noc(C)c1CN1CCO[C@H]2CN(Cc3ccc(F)cc3)C[C@H]21.O=C(O)C(F)(F)F.O=C(O)C(F)(F)F
Percent Effect (30.3 µM, […]): 23.07%

Cc1noc(C)c1CN1CCN(CC2CC2)c2ncccc2C1.O=C(O)C(F)(F)F.O=C(O)C(F)(F)F
Percent Effect (30 µM, 30.03 µM): 23.02%

Cc1noc(C)c1CN1CCC2(CCN(Cc3cccc(F)c3)CC2)C1.O=C(O)C(F)(F)F.O=C(O)C(F)(F)F
Percent Effect (30.3 µM, […]): 59.23%

Cc1noc(C)c1CN1CCO[C@H]2CN(C(=O)C3CCOCC3)C[C@H]21.O=C(O)C(F)(F)F
Percent Effect (30.3 µM, […]): 32.17%

CCC(=O)N1CCC2(CCN(Cc3cccc(F)c3)CC2)CC1.O=C(O)C(F)(F)F
Percent Effect (30.3 µM, […]): 2.147%

Cc1noc(C)c1CN1CCN(Cc2ccncc2)c2ncccc2C1.O=C(O)C(F)(F)F.O=C(O)C(F)(F)F.O=C(O)C(F)(F)F
Percent Effect (30 µM, 30.03 µM): -14.87%

Cc1noc(C)c1CN1CCO[C@H]2CN(Cc3cccc(F)c3)C[C@H]21.O=C(O)C(F)(F)F.O=C(O)C(F)(F)F
Percent Effect (30.3 µM, […]): 56.73%

CC(=O)N1CCC2(CCN(Cc3cccc(F)c3)CC2)CC1.O=C(O)C(F)(F)F
Percent Effect (30.3 µM, […]): 20%

Cc1noc(C)c1CN1CCN(Cc2cccnc2)c2ncccc2C1.O=C(O)C(F)(F)F.O=C(O)C(F)(F)F.O=C(O)C(F)(F)F
Percent Effect (30.3 µM, […]): 57.48%

Cc1ccc(-c2nc(C(=O)N(C)CC(=O)N(C)C)cs2)c(C)c1
Percent Effect (30.3 µM, […]): -31.91%

CCS(=O)(=O)N1CCC(NCC2CNc3cc(C)nn3C2)CC1 (stereo not given)
Percent Effect (30.3 µM, […]): -7.273%

CC(=O)N1CC(=O)N(c2ccsc2)CC12CCN(Cc1ccoc1)C2 (stereo not given)
Percent Effect (30.3 µM, […]): 14.63%

CC1CN(C)CCN1C(=O)c1ccn(-c2cccc(F)c2)n1 (stereo not given)
Percent Effect (30 µM): 3.559%

CCc1nnc(CNC2CCc3nc(C(C)C)nn3C2)o1 (stereo not given)
Percent Effect (30.3 µM, […]): -6.024%

Cc1csc(NC(=O)c2ccc(NC(=O)N3CCOCC3)cc2)n1
Percent Effect (30.3 µM, […]): 69.81%

Cc1csc(-c2cccc(NC(=O)N3CCOCC3)c2)n1
Percent Effect (30.3 µM, […]): 24.69%

Cc1csc(-c2ccc(NC(=O)N3CCOCC3)cc2)n1
Percent Effect (30.3 µM, […]): -0.9004%
